The nature of experiment [1]: qHTS assay to identify small molecule antagonists of the thyroid receptor (TR) signaling pathway - cell viability counter screen (AID 743064). Note: nearly all actives have a fitted effect of over 50% in size. An outline of the steps:
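Plate GH3.TRE-Luc cells; incubate 4 h at 37 °C; add compound, then T3 to 1 nM final; incubate 23.5 h; add CellTiter-Fluor; incubate 30 min at 37 °C, 5% CO2; read fluorescence.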
(In general: qHTS replaces the single test concentration by a dilution series.)

A short description of experiment [2]: qHTS assay to identify small molecule antagonists of the thyroid receptor (TR) signaling pathway (AID 743065). Note: nearly all actives have a fitted effect of over 55% in size. An outline of the steps:
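GH3.TRE-Luc rat pituitary cells carrying two TR response elements driving luciferase were plated for 4 h, given compound plus 1 nM T3 (final), and incubated 23.5 h at 37 C. ONE-Glo luminescence measured reporter inhibition; CellTiter-Fluor fluorescence tracked cytotoxicity.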

Experiment [3] relates to thyroid hormone receptor (rat, GH3 cells). As to the kind of experiment: qHTS assay to identify small molecule agonists of the thyroid receptor (TR) signaling pathway (AID 743066; calls by dose curve).
Experiment [4] deals with Estrogen receptor (Homo sapiens) (UniProt P03372). The experiment can be described thus: qHTS assay to identify small molecule antagonists of the estrogen receptor alpha (ER-alpha) signaling pathway (AID 743069; active = well fitted curve in the direction sought with a large enough effect in the signal ratio in the repeat runs, not every such curve was filed as active; the % refers to the signal ratio). In outline: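 HEK293 cells stably carrying an ER-alpha-UAS-bla beta-lactamase reporter were pre-cultured overnight in 2% charcoal-stripped FBS medium. Test compounds in DMSO were added together with 17beta-estradiol for 18 hr at 37C. Read-out was fluorescence after 2 hr with LiveBLAzer B/G FRET substrate at room temperature.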
Sequence of Estrogen receptor (Homo sapiens) (P03372 whole entry, looked up): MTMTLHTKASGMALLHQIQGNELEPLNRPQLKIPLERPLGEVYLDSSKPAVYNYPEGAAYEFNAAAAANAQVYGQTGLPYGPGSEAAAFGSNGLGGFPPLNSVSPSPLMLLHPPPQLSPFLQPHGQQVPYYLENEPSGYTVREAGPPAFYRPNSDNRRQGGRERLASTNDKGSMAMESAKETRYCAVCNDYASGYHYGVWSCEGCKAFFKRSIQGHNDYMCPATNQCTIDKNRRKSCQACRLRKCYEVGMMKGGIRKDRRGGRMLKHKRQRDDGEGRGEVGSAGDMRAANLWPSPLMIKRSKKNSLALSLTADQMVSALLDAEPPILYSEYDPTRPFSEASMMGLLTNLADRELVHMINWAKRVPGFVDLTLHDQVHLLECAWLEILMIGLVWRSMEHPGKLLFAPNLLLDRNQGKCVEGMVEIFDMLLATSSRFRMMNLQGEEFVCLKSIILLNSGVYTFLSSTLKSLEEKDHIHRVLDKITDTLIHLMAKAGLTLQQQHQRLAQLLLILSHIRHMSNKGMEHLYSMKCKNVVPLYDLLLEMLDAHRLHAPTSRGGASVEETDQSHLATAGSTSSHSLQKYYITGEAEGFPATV

A short description of experiment [5]: qHTS assay to identify small molecule antagonists of the estrogen receptor alpha (ER-alpha) signaling pathway - cell viability counter screen (AID 743074; calls by dose curve; note: nearly all actives have a fitted effect of over 45% in size).
Experiment [6] has as its target Estrogen receptor (Homo sapiens) (UniProt P03372). The experiment can be described thus: qHTS assay to identify small molecule agonists of the estrogen receptor alpha (ER-alpha) signaling pathway (AID 743075; calls by dose curve).
Experiment [7] has the same target. As to the kind of experiment: qHTS assay to identify small molecule agonists of the estrogen receptor alpha (ER-alpha) signaling pathway using the BG1 cell line (AID 743079). For all read-outs here: nearly all actives have a fitted effect of over 20% in size. Note: potency is the fitted concentration of half-maximal effect. As to conditions: BG1Luc4E2 cells, ERE-luciferase agonist, 22 h; for activation: at 70.3 µM (top of the series).
Experiment [8] in a line: qHTS assay to identify small molecule antagonists of the estrogen receptor alpha (ER-alpha) signaling pathway using the BG1 cell line - cell viability counter screen (AID 743081).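 Note: compound given together with 17beta-estradiol as the ER stimulus; nearly all actives have a fitted effect of over 45% in size.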
The next experiment deals with Aromatase (Homo sapiens) (UniProt P11511). As to the kind of experiment: qHTS assay to identify aromatase inhibitors (AID 743083). Note: nearly all actives have a fitted effect of over 55% in size. Note: potency is the fitted concentration of half-maximal effect.
Sequence of Aromatase (Homo sapiens) (P11511 whole entry, looked up): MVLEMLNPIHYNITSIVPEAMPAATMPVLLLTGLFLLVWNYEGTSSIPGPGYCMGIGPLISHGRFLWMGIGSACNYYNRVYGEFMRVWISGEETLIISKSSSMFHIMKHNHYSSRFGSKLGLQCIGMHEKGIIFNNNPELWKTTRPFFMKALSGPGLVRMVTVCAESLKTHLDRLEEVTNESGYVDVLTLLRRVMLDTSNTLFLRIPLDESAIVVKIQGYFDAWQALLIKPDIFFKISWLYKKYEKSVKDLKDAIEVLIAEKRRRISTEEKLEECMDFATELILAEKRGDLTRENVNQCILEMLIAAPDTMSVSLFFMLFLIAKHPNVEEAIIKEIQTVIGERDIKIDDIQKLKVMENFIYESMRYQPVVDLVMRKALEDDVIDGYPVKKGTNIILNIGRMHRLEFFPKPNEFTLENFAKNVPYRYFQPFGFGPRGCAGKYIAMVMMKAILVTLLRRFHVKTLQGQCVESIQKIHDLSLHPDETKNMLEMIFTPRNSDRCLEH
Experiment [9] is described as follows: qHTS assay to identify small molecule antagonists of the estrogen receptor alpha (ER-alpha) signaling pathway using the BG1 cell line (AID 743080; calls by dose curve;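 note: BG1 cells stimulated with 17beta-estradiol alongside compound; nearly all actives have a fitted effect of over 25% in size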). An outline of the steps:
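BG1-Luc-4E2 cells (endogenous full-length ER-alpha, stable 4×ERE-luciferase) were starved 5 days in phenol-red-free medium with 10% charcoal-stripped FBS, plated 24 h, then given compound plus 17beta-estradiol for 21.5 h at 37 C; ONE-Glo luminescence read after 30 min.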

The text below walks through data of PubChem BioAssay (Tox21).

SMILES strings stand for the structures. Inconclusive results are not listed. A number with no mark means an inactive call. The source made the active and inactive calls. Unless noted, calls come from the whole dose curve; as a rule, active = well fitted curve in the direction sought with a large enough effect in the repeat runs; inconclusive = weak or mixed curves; inactive = no such curve, though single readings can be large; an effect the other way counts as inactive or inconclusive.
% is set by controls: 0 for no effect and ±100 for the full control effect.

Regarding `CCOC(=O)Nc1cccc(OC(=O)Nc2ccccc2)c1`, the Potency result in [1], in experiment [2], in [3], in experiment [4], in [5] and in [6] was “inactive” each time. Also, the Potency result (in experiment [8]; with Aromatase (Homo sapiens)) was “inactive” in each case. In addition, in experiment [7], the Potency was 27.3 µM (active).
Regarding `CCCC(C)(COC(N)=O)COC(N)=O`, the Potency result (in experiment [1]; in [2]; in experiment [3]; in experiment [5]; in experiment [8]; with Aromatase (Homo sapiens)) was “inactive” in each case.
For `CCOC1Oc2ccc(OS(C)(=O)=O)cc2C1(C)C` (stereo unspecified), the Potency result (in [1]; in experiment [2]; in [3]; in experiment [4]; with Aromatase (Homo sapiens)) was “inactive” each time.
Take `COC(=O)c1ccc(CBr)cc1`: the Potency entry in experiment [1], in [2], in experiment [3], in [4], in [6] and in experiment [8] was “inactive” each time. In addition, in the experiment with Aromatase (Homo sapiens), the Potency result was “inactive”. The Potency in [7] was 6.94 µM (active).
For `O=c1[nH]c2ccccc2o1`, the Potency entry (in experiment [1]; in experiment [2]; in [3]; in experiment [5]; in experiment [8]; with Aromatase (Homo sapiens)) was “inactive” throughout.
With `CCOC(=O)N(C)N=O`, the Potency result (in experiment [1]; in experiment [2]; in experiment [3]; in [5]; in experiment [8]; with Aromatase (Homo sapiens)) was “inactive” each time.
Take `O=C(O)CBr`: the Potency result (in [1]; in [2]; in experiment [3]; in [5]; in experiment [8]; with Aromatase (Homo sapiens)) was “inactive” throughout.
`C/C=C/CC#N`: the Potency result in experiment [1], in experiment [2], in [3], in [4], in [6] and in experiment [9] was “inactive” each time. Further, the Potency entry (in experiment [8]; in the experiment with Aromatase (Homo sapiens)) was “inactive” each time.
For `CC(C)[C@]12CC(=O)[C@H](C)[C@H]1C2`, the Potency result (in experiment [1]; in experiment [2]; in [3]; in experiment [5]; in [8]; in the experiment with Aromatase (Homo sapiens)) was “inactive” in each case.
Take `CCOC(=O)C(Cl)Cc1cc(-n2nc(C)n(C(F)F)c2=O)c(F)cc1Cl` (stereo unspecified): the Potency result in experiment [1], in experiment [2], in [3], in experiment [4], in experiment [5] and in experiment [6] was “inactive” in each case. Moreover, the Potency entry in experiment [9] and in experiment [8] was “inactive” throughout. Besides, in the experiment with Aromatase (Homo sapiens), the Potency is 54.5 µM (active).
Turning to `CNC(=O)Oc1cc(C)c(N(C)C)c(C)c1`, the Potency result (in [1]; in [2]; in experiment [3]; in experiment [5]; in experiment [8]; with Aromatase (Homo sapiens)) was “inactive” throughout.
With `CC1N=C(N)OC1c1ccccc1` (stereo unspecified), the Potency result in experiment [1], in [2], in experiment [3], in experiment [4], in [6] and in experiment [9] was “inactive” in each case. For the same compound, in the experiment with Aromatase (Homo sapiens), the Potency entry is “inactive”. Moreover, the activation in experiment [7] was 10.7%.
Turning to `Cc1ccc(-c2nc3ccc(C)cn3c2CC(=O)N(C)C)cc1`, the Potency entry in experiment [1], in experiment [2], in [3], in experiment [5], in experiment [6] and in [9] was “inactive” throughout. The Potency entry (in experiment [8]; in the experiment with Aromatase (Homo sapiens)) was “inactive” in each case. Moreover, the activation in [7] is 15.6%.
For the compound `CCCN1CCC[C@@H]2Cc3[nH]ncc3C[C@H]21`, the Potency entry in [1], in experiment [2], in experiment [3], in [4], in experiment [5] and in [6] was “inactive” each time. The Potency entry (in experiment [8]; with Aromatase (Homo sapiens)) was “inactive” each time. In addition, in [7], the activation was -4.44%.
As for `CNC(=O)Oc1ccccc1C(C)C`, the Potency entry in experiment [1], in experiment [2], in [3], in [4], in experiment [5] and in experiment [6] was “inactive” each time. Besides, the Potency entry (in [8]; in the experiment with Aromatase (Homo sapiens)) was “inactive” in each case. Moreover, in experiment [7], the activation was -4.06%.
On to `O=C(O)C(Cl)Br` (stereo unspecified), for which the Potency entry (in [1]; in [2]; in experiment [3]; in experiment [5]; in experiment [8]; with Aromatase (Homo sapiens)) was “inactive” in each case.
On to `Cl/C=C/CCl`, for which the Potency entry (in [1]; in experiment [2]; in experiment [3]; in experiment [5]; in [8]; in the experiment with Aromatase (Homo sapiens)) was “inactive” each time.
`CC(=O)CN(CC(C)=O)N=O`: the Potency result in experiment [1], in experiment [2], in experiment [3], in experiment [4], in [5] and in experiment [6] was “inactive” in each case. Further, the Potency result (in experiment [8]; with Aromatase (Homo sapiens)) was “inactive” each time. Further, the activation in experiment [7] is -5.98%.
